Where a name gives a salt, the structure may show the parent alone.
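Further: immunostained co-cultures imaged by high-content microscopy, Z-score per plate against mean and SD of 0.1% DMSO wells, compounds added on differentiation day 18, analysed day 21.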

This assay deals with hN + hpA co-culture (H1 iNGN2 human neurons + human primary astrocytes). Put plainly: presynaptic density (SYNAPSIN1 puncta per MAP2 neurite area), Z-score vs DMSO controls; higher = more presynaptic puncta (synapse-promoting). The note with it: 3 µM; 72 h.
On to `Cc1ccc([C@@H]2O[C@H](CO)[C@@H](O)[C@H](O)[C@H]2O)cc1Cc1ccc(-c2ccc(F)cc2)s1` [Canagliflozin], for which the “presynaptic density (Z-score)” value is -0.473. Regarding `Cn1c(N2CCCCS2(=O)=O)nc(C(=O)NCc2ccc(F)cc2)c(O)c1=O`, the “presynaptic density (Z-score)” value is -1.68. For `COc1cc(F)c(F)c(Nc2ccc(I)cc2F)c1NS(=O)(=O)C1(CC(O)CO)CC1` (configuration not stated) [Refametinib (RDEA119], the “presynaptic density (Z-score)” value turned out to be 0.433. On to `COc1ccc2c(c1)c(CC(=O)N1CCOCC1)c(C)n2C(=O)c1ccc(Cl)cc1`, for which the “presynaptic density (Z-score)” value was -0.448. On to `COC1CC2CCC(C)C(O)(O2)C(=O)C(=O)N2CCCCC2C(=O)OC(C(C)CC2CCC(OC(=O)C(C)(CO)CO)C(OC)C2)CC(=O)C(C)C=C(C)C(O)C(OC)C(=O)C(C)CC(C)C=CC=CC=C1C` (configuration not stated) [Temsirolimus (CCI-779], for which the “presynaptic density (Z-score)” value stood at 0.145. Turning to `NCC(=O)Nc1ccc(-n2nc(C(F)(F)F)cc2-c2ccc3c(ccc4ccccc43)c2)cc1`, the “presynaptic density (Z-score)” value was -0.52. With `CCCCCCCCCCCC1=C(O)C(=O)C=C(O)C1=O`, the “presynaptic density (Z-score)” value was -0.826. `C=C1C(=O)O[C@H]2[C@H]1CC/C(C)=C/CC[C@@]1(C)O[C@@H]21` [(-)-Parthenolide]: the “presynaptic density (Z-score)” value is -0.888. To `Cc1cc(-c2ccc(CC(=O)Nc3ccc(-c4cccnc4)cc3)cc2)ccn1` belongs 0.0884; to `CN1CCC(CNc2ccc3ncc(-c4cccc(OC(F)(F)F)c4)n3n2)CC1`, -2.44; to `CCc1c2c(nc3ccc(OC(=O)N4CCC(N5CCCCC5)CC4)cc13)-c1cc3c(c(=O)n1C2)COC(=O)[C@]3(O)CC` [Irinotecan], -0.725. Take `CCc1c2c(nc3ccc(OC(=O)N4CCC(N5CCCCC5)CC4)cc13)-c1cc3c(c(=O)n1C2)COC(=O)C3(O)CC` (configuration not stated) [Irinotecan HCl Trihydrate_Selleck]: the “presynaptic density (Z-score)” value was -0.772.
